Assay results taken from the supplement of paper PMC11732987, “Enantioselective OTUD7B fragment discovery through chemoproteomics screening and high-throughput optimisation” (Communications Chemistry, 2025).

What was measured:
Assay in all cases: log2 ratio of Biotin-Ahx-Ub-VS probe labelling (fragment/DMSO); higher = less target engagement (more negative = stronger competition), active = hit call of the paper (q ≤ 0.05, log2 ratio ≤ -1)
Settings in all cases: compound concentration: 200 uM; treatment time: 3 h
USP34 = USP34 (UniProt Q70CQ2)
Chain of USP34 (Q70CQ2 whole entry, the tested form may be a part): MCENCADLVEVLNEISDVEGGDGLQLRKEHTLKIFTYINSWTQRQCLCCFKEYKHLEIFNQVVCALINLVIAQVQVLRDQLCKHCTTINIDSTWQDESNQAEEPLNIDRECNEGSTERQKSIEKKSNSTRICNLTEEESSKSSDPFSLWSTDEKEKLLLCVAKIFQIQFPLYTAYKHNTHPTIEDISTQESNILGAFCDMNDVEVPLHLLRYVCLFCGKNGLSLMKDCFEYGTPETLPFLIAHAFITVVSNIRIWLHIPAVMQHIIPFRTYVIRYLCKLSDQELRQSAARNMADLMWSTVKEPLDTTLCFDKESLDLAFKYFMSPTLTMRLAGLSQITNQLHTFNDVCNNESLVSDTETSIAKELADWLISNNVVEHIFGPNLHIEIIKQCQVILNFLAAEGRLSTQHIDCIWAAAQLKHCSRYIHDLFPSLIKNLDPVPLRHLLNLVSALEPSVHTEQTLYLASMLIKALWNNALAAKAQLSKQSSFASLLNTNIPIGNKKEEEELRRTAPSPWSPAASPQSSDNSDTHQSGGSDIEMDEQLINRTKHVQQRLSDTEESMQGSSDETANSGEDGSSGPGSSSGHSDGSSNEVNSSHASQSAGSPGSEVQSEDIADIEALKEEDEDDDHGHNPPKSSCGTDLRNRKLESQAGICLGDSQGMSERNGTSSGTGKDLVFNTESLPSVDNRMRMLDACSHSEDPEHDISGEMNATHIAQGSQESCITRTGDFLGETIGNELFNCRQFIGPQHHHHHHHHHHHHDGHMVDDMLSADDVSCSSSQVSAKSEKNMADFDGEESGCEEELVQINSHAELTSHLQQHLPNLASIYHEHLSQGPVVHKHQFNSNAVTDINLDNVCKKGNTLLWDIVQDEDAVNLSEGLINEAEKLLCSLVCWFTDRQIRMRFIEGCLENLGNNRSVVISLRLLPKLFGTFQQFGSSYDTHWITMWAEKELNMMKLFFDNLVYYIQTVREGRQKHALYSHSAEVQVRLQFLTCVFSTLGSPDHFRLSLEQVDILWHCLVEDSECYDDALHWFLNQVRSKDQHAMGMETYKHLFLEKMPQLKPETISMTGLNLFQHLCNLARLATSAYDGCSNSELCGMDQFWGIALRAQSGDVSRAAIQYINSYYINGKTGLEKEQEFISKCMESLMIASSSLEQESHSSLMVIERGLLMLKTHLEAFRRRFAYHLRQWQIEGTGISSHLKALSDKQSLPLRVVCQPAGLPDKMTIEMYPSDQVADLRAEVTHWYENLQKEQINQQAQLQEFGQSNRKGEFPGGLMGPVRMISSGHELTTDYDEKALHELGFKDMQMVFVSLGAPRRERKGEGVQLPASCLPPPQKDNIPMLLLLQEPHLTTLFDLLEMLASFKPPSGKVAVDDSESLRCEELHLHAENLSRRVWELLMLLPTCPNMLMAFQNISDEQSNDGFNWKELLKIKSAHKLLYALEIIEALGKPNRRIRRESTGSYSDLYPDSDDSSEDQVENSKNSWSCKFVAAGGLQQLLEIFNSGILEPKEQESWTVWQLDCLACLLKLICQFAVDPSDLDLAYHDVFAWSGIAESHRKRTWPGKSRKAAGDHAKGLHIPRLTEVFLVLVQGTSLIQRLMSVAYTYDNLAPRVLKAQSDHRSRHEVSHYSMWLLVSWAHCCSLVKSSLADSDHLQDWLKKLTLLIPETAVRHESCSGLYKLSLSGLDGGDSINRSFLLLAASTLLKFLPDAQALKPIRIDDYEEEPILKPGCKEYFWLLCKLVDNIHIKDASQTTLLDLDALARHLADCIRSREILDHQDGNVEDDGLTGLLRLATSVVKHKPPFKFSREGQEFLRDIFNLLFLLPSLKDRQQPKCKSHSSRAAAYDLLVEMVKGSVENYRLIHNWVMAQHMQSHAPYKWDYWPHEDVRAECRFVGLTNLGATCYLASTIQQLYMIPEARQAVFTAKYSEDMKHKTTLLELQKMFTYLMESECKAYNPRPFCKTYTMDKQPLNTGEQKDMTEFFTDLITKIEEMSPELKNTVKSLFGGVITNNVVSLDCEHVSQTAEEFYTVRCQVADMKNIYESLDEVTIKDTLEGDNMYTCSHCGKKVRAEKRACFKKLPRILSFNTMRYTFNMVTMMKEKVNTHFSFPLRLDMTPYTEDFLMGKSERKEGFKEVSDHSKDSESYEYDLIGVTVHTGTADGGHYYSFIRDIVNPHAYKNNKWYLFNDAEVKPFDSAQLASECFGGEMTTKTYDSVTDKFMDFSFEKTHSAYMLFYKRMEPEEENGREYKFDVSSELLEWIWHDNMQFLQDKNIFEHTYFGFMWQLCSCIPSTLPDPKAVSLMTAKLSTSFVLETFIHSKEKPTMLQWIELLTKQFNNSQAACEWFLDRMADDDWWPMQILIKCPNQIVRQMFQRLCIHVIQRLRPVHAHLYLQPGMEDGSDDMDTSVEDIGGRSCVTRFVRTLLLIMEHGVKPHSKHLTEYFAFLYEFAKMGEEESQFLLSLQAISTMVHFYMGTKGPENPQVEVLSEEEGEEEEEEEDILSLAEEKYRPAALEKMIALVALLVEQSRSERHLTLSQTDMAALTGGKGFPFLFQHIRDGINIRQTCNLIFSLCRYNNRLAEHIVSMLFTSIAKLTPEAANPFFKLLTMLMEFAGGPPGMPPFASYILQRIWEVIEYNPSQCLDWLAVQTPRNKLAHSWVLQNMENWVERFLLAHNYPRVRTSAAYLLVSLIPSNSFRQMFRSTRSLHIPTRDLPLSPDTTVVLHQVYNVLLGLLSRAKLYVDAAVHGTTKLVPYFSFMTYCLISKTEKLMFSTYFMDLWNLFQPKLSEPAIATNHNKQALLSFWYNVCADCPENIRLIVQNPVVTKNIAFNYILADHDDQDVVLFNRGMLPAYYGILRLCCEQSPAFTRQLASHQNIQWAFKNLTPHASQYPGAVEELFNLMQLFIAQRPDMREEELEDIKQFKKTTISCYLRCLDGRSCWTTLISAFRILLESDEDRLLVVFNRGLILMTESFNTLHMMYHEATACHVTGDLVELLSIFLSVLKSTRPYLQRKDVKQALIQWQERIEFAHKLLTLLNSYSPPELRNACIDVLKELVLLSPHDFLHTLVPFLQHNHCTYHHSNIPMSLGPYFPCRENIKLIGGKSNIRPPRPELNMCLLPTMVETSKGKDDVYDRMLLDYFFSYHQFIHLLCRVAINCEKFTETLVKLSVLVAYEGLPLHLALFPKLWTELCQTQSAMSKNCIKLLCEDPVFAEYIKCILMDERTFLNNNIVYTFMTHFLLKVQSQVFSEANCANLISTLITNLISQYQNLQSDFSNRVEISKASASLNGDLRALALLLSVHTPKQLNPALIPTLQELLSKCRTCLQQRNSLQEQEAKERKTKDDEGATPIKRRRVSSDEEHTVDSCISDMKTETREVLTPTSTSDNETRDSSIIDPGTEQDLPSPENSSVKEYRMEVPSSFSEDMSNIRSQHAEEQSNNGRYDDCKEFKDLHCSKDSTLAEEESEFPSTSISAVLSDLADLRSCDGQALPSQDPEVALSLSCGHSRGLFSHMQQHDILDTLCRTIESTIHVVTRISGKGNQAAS
How it was run: (§1)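 The table lists average log2 ratios of fragment over vehicle, from an unpaired t-test on global-median-normalised Spectronaut label-free quantities. Proteins with ≥2 unique peptides were used. Samples were HEK293T lysate (495 µg) treated in triplicate with fragment at 200 µM or vehicle for 3 h, then with Biotin-Ahx-Ub-VS (0.5 µM final) for 1 h, with labelled DUBs NeutrAvidin-enriched and run by diaPASEF LC-MS/MS.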

USP36 = target: T1, USP36 (UniProt Q9P275)
T1 sequence (whole entry): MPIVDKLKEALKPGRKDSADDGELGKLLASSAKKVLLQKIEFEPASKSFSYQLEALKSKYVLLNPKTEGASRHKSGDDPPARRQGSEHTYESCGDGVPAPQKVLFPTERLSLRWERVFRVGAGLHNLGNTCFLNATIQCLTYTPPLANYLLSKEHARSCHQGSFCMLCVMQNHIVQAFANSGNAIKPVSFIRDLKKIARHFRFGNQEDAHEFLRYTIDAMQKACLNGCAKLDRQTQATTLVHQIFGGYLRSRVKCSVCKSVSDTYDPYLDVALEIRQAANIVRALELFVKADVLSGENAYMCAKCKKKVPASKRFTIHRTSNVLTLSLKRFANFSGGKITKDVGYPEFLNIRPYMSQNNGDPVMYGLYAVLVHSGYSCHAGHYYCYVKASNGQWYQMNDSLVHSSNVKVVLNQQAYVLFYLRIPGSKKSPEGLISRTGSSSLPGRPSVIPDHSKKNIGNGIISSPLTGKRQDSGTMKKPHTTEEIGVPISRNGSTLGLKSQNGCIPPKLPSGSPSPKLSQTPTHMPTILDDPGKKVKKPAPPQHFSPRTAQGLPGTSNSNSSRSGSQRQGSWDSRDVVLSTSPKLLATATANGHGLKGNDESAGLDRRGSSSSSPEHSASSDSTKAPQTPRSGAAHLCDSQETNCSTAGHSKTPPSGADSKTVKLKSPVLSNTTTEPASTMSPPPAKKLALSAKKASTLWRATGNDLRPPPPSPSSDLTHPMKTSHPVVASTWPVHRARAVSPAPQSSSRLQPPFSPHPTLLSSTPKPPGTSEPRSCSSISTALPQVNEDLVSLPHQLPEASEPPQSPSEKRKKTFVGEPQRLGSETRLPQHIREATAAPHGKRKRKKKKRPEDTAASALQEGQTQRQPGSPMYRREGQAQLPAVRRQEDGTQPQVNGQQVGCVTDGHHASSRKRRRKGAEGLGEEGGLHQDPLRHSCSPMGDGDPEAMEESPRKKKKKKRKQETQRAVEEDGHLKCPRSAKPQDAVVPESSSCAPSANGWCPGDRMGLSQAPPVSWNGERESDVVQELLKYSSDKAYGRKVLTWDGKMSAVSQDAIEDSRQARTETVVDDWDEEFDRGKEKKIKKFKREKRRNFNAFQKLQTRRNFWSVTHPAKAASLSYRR
How it was run: as §1

USP38 = target: T2, USP38 (UniProt Q8NB14)
T2 sequence (whole entry): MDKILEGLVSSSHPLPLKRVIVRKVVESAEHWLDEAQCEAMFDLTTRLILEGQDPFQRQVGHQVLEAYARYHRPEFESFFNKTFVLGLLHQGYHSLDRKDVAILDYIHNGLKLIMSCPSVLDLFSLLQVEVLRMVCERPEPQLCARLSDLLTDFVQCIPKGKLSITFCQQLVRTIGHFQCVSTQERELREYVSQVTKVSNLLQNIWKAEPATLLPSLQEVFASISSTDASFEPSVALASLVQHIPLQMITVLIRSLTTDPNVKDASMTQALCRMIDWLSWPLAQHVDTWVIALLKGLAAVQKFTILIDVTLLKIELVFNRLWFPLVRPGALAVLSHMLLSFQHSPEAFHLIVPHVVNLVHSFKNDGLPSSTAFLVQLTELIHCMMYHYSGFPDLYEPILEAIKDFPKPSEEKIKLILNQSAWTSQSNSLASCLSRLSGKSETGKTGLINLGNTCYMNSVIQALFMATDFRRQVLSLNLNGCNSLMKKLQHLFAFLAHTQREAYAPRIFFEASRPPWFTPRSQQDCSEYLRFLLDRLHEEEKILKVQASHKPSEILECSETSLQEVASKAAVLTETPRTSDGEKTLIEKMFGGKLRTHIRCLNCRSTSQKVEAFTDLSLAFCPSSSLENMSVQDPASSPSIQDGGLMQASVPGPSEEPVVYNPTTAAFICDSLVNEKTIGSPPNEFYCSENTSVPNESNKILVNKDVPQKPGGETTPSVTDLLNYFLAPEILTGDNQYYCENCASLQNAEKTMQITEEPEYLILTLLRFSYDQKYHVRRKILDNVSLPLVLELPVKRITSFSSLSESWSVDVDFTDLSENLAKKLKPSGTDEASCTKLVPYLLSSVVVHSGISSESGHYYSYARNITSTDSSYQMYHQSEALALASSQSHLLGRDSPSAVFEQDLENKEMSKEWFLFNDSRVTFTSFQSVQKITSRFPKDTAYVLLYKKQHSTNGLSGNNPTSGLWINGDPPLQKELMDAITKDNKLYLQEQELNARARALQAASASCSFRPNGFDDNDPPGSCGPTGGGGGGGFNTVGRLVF
How it was run: as §1

USP39 = target: T3, USP39 (UniProt Q53GS9)
T3 sequence (whole entry): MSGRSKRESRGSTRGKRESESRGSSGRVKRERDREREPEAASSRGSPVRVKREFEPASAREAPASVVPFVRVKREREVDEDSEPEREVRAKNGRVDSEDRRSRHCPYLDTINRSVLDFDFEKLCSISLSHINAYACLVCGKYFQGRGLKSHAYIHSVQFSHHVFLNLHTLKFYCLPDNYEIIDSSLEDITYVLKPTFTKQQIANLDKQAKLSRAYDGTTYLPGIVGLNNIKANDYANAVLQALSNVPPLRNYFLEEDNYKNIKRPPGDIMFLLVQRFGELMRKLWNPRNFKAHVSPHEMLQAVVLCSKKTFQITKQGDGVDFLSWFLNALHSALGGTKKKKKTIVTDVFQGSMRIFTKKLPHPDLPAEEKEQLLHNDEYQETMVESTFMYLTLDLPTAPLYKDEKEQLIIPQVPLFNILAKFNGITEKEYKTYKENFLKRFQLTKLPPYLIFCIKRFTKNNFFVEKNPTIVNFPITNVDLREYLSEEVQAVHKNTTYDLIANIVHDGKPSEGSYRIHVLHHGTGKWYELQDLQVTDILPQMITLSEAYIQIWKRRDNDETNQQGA
How it was run: as §1

USP4 = target: T4, USP4 (UniProt Q13107)
T4 sequence (whole entry): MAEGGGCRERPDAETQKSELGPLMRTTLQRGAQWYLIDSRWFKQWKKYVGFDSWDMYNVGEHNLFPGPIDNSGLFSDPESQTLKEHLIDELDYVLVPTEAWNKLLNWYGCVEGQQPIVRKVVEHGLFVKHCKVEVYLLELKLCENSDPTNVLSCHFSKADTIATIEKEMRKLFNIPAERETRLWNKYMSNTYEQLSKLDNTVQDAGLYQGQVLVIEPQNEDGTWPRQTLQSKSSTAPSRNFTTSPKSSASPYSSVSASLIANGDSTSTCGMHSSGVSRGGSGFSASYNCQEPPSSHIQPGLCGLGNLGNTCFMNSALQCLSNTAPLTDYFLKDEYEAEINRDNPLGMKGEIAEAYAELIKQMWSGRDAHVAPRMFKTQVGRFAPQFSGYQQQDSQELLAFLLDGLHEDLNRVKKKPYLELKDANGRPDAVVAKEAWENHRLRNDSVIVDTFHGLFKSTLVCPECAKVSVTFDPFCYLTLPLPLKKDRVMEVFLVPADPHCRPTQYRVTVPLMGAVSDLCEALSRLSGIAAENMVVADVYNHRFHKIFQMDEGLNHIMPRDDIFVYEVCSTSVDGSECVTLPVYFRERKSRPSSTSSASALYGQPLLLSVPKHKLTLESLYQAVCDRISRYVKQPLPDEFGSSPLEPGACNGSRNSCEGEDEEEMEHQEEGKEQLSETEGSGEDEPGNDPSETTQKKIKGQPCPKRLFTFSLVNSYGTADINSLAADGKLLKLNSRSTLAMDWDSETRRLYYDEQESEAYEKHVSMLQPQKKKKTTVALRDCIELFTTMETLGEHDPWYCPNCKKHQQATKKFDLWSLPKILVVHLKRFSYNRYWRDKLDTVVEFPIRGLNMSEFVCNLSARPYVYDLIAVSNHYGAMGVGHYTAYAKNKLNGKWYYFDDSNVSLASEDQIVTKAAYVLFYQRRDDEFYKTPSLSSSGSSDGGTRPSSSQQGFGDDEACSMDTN
How it was run: as §1

Measured: log2 ratio of Biotin-Ahx-Ub-VS probe labelling

CC(O)CC1CCN(C(=O)CCl)CC1 (stereo not given)
inactive: USP34 -0.0285 | USP36 -0.326 | USP38 -0.143 | USP39 -0.0644 | USP4 -0.0429
